Among the data in PubChem BioAssay are composite z-score, composite Z-score and z-score values, retold here.

The source made the active and inactive calls.

Assay [1] has as its target Albumin (Bos taurus) (UniProt P02769). As to the kind of experiment: bovine serum albumin binders on microarray, profiling panel, artefact control for SMM control protein annotation, biochemical, small-molecule microarray, Alexa647 label, 635/667 nm fluorescence (AID 1118).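 Also: score merges 667 nm emission intensity and signal-to-noise per printed compound spot.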 The note with it: BSA-A647 binding, fluorescence 635 nm, higher = more signal.
A short description of assay [2]: small-molecule microarray binders of probe aXIP, primary screen, biochemical, NeuroSMM set, 635/667 nm fluorescence (AID 1119).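 Also: probe is the protein aXip251-270 applied at 1 µg/mL to compound-printed slides; binding of probe to printed compounds measured as 667 nm fluorescence plus signal to noise.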 The note with it: higher = more signal, called active from +8 up or from −8 down.
The nature of assay [3]: small-molecule binders of probe aNOTCH3, primary screen, biochemical, small-molecule microarray, 635/667 nm fluorescence (AID 1120).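 Also: probe is a biotin-tagged antibody raised against NOTCH3 rather than NOTCH3 protein; score merges spot fluorescence near 667 nm with spot signal to noise.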 Particulars: higher = more signal.
The nature of assay [4]: small-molecule binders of probe aNOTCH2, primary screen, biochemical, small-molecule microarray, 635/667 nm fluorescence (AID 1121).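 Also: score merges feature fluorescence read at 667 nm with its signal to noise.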 The note with it: higher = more signal.
Assay [5] has as its target Carbonic anhydrase 2 (Homo sapiens) (UniProt P00918). As to the kind of experiment: CAII small-molecule binders, profiling panel, biochemical, small-molecule microarray, Alexa647-labelled CAII (AID 1122). The note with it: CAII-A647 binding fluorescence, higher = more signal.
A short description of assay [6]: COS7 lysate on small-molecule microarray, probe aHis, 635 nm (AID 1123).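 Also: z-score combines 667nm fluorescence intensity with signal-to-noise per printed compound spot.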 Particulars: COS7 cell lysate, fluorescence, higher = more signal.
Assay [7] in a line: compound binding in COS7 lysate, probe aLAP1, primary screen, cell lysate, small-molecule microarray (AID 1124).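 Also: lysate comes from COS7 cells expressing LAP1 and is applied at 0.3 µg/mL; score merges spot fluorescence near 667 nm with signal-to-noise over triplicate slides.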 Particulars: probe aLAP1, fluorescence, higher = more signal.
Assay [8] relates to Sam68 (KHDRBS1). The assay is described as follows: Sam68 small-molecule binders, primary screen, biochemical, small-molecule microarray, 635 nm fluorescence (AID 1125).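 Also: score merges 667 nm channel intensity with signal to noise over triplicate slides.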 Particulars: small-molecule microarray binding, higher = more signal.
The subject of assay [9] is Chordin-like protein 2 (CHRDL2). As to the kind of experiment: CHRDL2 small-molecule binders, primary screen, biochemical, small-molecule microarray, 635 nm fluorescence (AID 1126).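 Also: printed compound slides probed with Chrdl2 protein at 4 µg/mL for 1 h at 4 C; score merges 667 nm emission intensity with signal to noise over three replicate slides.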 The note with it: small-molecule microarray binding, fluorescence 635 nm; higher = more signal.
In assay [10] the target is Concanavalin-A (Canavalia ensiformis) (UniProt P02866). As to the kind of experiment: ConA small-molecule binders, primary screen, artefact control for SMM control protein annotation, biochemical, small-molecule microarray, Alexa647 label, 635 nm (AID 1127).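 Also: z combines 667 nm emission intensity with signal-to-noise across three replicate slides.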 Particulars: ConA-A647 binding fluorescence, higher = more signal.
Assay [11] can be described thus: anti-His antibody binders, primary screen, artefact control for SMM control protein annotation, biochemical, small-molecule microarray, 635 nm fluorescence (AID 1128).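 Also: score merges feature fluorescence with signal-to-noise for each printed compound spot.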 The note with it: anti-His Alexa647 antibody binding, higher = more signal.
Assay [12] deals with Human papillomavirus type 1a E7 protein (residues 1-88). The assay is described as follows: HPV1a E7 small-molecule binders, primary screen, biochemical, small-molecule microarray, residues 1-88, 635 nm (AID 1129). The note with it: small-molecule microarray binding, fluorescence 635 nm; higher = more signal.
For assay [13], the target named is Focal adhesion kinase 1 (Homo sapiens) (UniProt Q05397). The assay is described as follows: small-molecule microarray binders of FAK, primary screen, biochemical, 635/667 nm fluorescence, BSA, DTT (AID 1130).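 Also: composite of spot emission at 667 nm and signal to noise over triplicate slides.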 The note with it: PTK2 binding, 635 nm fluorescence, higher = more signal.
Assay [14] deals with Fibrinogen (Alexa647-labelled). The assay is described as follows: fibrinogen binders on compound microarrays, profiling panel, artefact control for SMM control-protein annotation, biochemical, small-molecule microarray, 635/667 nm fluorescence (AID 1131).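 Also: z-score merges 667 nm fluorescence with per-spot signal-to-noise over triplicate slides.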 Particulars: fibrinogen-A647 binding fluorescence, higher = more signal.
The target in assay [15] is Follistatin (Homo sapiens) (UniProt P19883). As to the kind of experiment: follistatin binders on small-molecule microarrays, primary screen, biochemical, small-molecule microarray, 635/667 nm fluorescence (AID 1132). Particulars: FST binding, 635 nm fluorescence, higher = more signal.
The target in assay [16] is Fibroblast growth factor 2 (Homo sapiens) (UniProt P09038). The assay is described as follows: FGF2 binders on small-molecule microarrays, primary screen, biochemical, small-molecule microarray, 635/667 nm fluorescence (AID 1133). The note with it: small-molecule microarray binding, FGF2, fluorescence 635/667; higher = more signal.
Assay [17] is described as follows: mitochondrial membrane potential change in A549 cells, profiling panel, cell-based, JC-1 fluorescence, basal, 24 h, 100 nL (AID 1138).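 Also: A549 lung adenocarcinoma cells under basal conditions with no added stimulus; test concentration not given here.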 Particulars: higher = more signal.
Assay [18] concerns Lefty1. The assay is described as follows: Lefty1 binders on small-molecule microarrays, primary screen, biochemical, small-molecule microarray, 635/667 nm fluorescence (AID 1139). The note with it: small-molecule microarray binding, fluorescence 635/667; higher = more signal.
Assay [19] deals with wheat germ agglutinin (Triticum aestivum), Alexa647-labelled. As to the kind of experiment: wheat germ agglutinin binders on compound microarrays, profiling panel, artefact control for SMM control-protein annotation, biochemical, small-molecule microarray, 635/667 nm fluorescence (AID 1140).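 Also: score merges 667 nm feature emission with signal to noise over triplicate slides.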 The note with it: WGA-A647 binding, 635 nm fluorescence, higher = more signal.
In assay [20] the target is Luciferin 4-monooxygenase (Photinus pyralis) (UniProt P08659). As to the kind of experiment: firefly luciferase enzyme inhibitors, primary screen, biochemical, luminescence, purified enzyme, 2006 set (AID 1141).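 Also: cell-free assay with purified firefly luciferase at 100 ng per well in PBS; test concentration not given here.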 The note with it: SteadyGlo luminescence, 30 min, higher = more signal, called active from +8 up or from −8 down.
Luciferin 4-monooxygenase (Photinus pyralis), sequence (P08659 whole entry, looked up): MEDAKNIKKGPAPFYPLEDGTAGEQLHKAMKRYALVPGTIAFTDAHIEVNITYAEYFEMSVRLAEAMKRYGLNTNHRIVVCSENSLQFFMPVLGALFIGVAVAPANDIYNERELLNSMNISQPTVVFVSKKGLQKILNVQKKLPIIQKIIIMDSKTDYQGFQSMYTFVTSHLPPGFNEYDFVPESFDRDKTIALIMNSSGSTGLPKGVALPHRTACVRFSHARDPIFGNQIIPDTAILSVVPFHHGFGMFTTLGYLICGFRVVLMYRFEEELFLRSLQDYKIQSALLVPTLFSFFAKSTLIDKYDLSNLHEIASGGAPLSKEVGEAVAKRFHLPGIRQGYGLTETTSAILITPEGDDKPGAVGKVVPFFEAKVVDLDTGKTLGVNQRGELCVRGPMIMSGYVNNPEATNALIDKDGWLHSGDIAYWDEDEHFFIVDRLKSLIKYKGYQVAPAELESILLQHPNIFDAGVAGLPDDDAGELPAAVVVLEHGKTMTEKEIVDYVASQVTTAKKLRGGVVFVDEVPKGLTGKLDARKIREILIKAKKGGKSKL

Focal adhesion kinase 1 (Homo sapiens), sequence (Q05397 whole entry, looked up): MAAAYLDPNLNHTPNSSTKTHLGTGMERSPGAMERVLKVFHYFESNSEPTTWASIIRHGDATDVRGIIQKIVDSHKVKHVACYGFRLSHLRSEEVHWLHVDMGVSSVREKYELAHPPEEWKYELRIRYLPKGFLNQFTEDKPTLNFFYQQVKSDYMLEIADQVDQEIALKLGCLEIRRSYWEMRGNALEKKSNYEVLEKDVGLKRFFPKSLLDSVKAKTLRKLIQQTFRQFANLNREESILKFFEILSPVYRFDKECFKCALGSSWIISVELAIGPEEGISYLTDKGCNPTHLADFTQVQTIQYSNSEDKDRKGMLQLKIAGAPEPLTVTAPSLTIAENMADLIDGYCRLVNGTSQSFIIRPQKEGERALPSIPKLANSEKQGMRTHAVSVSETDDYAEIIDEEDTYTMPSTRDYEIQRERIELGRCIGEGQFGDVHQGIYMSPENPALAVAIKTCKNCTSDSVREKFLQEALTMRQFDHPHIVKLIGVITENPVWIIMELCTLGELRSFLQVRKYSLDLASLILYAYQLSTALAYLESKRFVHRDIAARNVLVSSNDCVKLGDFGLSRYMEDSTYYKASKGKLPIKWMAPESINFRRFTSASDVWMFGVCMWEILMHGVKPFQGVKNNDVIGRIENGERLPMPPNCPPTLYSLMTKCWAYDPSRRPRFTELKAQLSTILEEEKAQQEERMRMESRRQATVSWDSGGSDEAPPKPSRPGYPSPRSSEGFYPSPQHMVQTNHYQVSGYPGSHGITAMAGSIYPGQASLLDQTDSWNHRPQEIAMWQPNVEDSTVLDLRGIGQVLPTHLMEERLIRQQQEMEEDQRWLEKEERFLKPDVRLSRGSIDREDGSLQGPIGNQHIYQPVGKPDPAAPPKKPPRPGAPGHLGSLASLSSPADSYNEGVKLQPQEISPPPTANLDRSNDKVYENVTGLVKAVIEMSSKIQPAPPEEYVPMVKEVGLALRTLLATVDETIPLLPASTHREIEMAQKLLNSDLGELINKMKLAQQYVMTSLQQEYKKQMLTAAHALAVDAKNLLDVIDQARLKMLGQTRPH
Concanavalin-A (Canavalia ensiformis), sequence (P02866 whole entry, looked up): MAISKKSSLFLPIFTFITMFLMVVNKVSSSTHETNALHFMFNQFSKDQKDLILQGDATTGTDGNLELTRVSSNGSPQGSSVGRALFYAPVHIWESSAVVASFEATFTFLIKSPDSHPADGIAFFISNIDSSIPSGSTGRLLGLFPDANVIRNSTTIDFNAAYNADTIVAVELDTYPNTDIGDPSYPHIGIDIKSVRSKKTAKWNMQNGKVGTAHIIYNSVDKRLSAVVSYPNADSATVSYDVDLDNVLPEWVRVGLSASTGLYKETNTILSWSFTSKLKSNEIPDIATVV
Fibroblast growth factor 2 (Homo sapiens), sequence (P09038 whole entry, looked up): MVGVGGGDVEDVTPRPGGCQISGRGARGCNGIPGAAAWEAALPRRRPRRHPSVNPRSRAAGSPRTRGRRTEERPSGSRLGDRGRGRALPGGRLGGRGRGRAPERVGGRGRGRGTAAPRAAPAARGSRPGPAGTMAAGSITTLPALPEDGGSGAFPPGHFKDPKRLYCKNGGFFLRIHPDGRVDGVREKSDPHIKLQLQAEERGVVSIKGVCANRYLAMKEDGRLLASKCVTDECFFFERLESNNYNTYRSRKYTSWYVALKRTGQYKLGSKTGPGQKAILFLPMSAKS
Albumin (Bos taurus), sequence (P02769 whole entry, looked up): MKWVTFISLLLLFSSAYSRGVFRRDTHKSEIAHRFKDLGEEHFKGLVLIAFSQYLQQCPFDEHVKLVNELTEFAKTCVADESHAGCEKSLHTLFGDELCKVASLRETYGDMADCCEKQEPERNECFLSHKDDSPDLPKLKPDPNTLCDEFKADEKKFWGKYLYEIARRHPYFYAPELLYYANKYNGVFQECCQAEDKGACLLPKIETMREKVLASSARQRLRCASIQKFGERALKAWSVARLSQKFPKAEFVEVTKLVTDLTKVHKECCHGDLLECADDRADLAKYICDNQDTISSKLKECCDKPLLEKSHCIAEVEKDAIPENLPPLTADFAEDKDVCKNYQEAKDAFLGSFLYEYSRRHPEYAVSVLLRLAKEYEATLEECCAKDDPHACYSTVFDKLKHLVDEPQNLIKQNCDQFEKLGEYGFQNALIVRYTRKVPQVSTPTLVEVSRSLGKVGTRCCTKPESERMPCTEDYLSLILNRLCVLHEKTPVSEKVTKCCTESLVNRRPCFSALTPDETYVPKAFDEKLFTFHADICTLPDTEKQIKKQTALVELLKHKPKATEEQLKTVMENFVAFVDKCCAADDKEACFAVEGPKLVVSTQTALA
Follistatin (Homo sapiens), sequence (P19883 whole entry, looked up): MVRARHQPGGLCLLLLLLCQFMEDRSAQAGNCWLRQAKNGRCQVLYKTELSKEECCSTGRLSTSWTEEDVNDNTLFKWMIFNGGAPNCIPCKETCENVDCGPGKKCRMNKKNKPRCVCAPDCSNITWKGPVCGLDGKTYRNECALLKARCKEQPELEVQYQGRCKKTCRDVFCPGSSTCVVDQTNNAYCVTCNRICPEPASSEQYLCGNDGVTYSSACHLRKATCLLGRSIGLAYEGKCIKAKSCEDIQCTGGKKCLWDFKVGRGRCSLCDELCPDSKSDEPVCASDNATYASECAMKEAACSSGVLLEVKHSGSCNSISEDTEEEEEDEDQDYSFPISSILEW

In the case of `Cc1ccc(N2C(=O)c3ccccc3[C@@H](C(=O)NC3CC3)[C@@H]2c2ccc(CO)cc2)nc1`, the composite z-score in assay [1] is -0.301; in assay [3], -0.481; in [4], -0.165; in assay [5] it was 0.677; in assay [6], -0.663; in assay [7], 0.653. Also, the composite z-score in assay [8] was -2.27; in assay [9], -1.97; in [10], -0.616; in assay [11] it was 0.442; in [12], -0.372; in assay [13], -1.29. Further, the composite z-score in assay [14] is -3.9; in [15], -0.71; in [16] it was 0.392; in [18], -1.79; in assay [19] it was -0.0414. In addition, the composite Z-score in [2] was -0.648 (inactive). Moreover, the z-score in assay [17] is -0.487; in assay [20], 0.309 (inactive).

With `CNS(=O)(=O)c1ccc(C)cc1`, the composite z-score is -0.189 in assay [1]; -0.185 in [3]; -0.0761 in assay [4]; -0.0894 in assay [5]; 0.284 in [6]; 0.291 in assay [7]. In addition, the composite z-score was 0.667 in assay [8]; 1.07 in assay [9]; 0.613 in [10]; -0.0728 in assay [11]; 0.668 in assay [12]; -0.163 in assay [13]. The composite z-score in assay [14] was -0.212; in assay [15], 0.884; in assay [16], 0.917; in assay [18], 0.39; in assay [19] it was 0.0044. Moreover, the composite Z-score in assay [2] is 0.348 (inactive). The values for the z-score in assay [17] and in assay [20] were 1.55 and -1.2 (inactive), respectively.

On to `COC(=O)[C@@]1(Cc2ccc(F)cc2)[C@H]2c3cc(C(=O)N4CCCC4)n(CCCNc4ncc(C(F)(F)F)cc4Cl)c3C[C@H]2CN1C(=O)c1ccccc1`, for which the composite z-score in assay [1] is 0.357; in assay [3], 0.69; in assay [4], 0.362; in assay [5], 0.728; in assay [6], 2.01; in assay [7] it was -0.252. Moreover, the composite z-score in assay [8] came to 0.541; in assay [9] it was 0.197; in assay [10] it was 0.625; in assay [11] it was 2.47; in assay [12], 1.08; in assay [13] it was 0.604. In addition, the composite z-score is 0.817 in assay [14]; -0.0084 in [15]; -0.903 in [16]; -0.695 in assay [18]; 1.03 in [19]. Moreover, the composite Z-score in assay [2] was -0.585 (inactive). In addition, the z-score in [17] was 0.742; in assay [20], 1.37 (inactive).

As for `CC(C)C(=C=CC[C@H](O)c1ccc(OCCO)cc1)CCO`, the composite z-score in assay [1] is 0.467; in [3] it was -0.116; in assay [4] it was -0.174; in assay [5], 0.228; in assay [6], 1.83; in [7] it was 0.182. In addition, the composite z-score in assay [8] amounted to 1.28; in assay [9], 0.489; in assay [10], 0.549; in [11] it was 1.07; in [12] it was 1.2; in [13] it was 0.178. Besides, the composite z-score in assay [14] came out at 0.53; in assay [15], 1.38; in assay [16], 1.05; in [18], 1.07; in assay [19], 0.295. The composite Z-score in assay [2] was -0.435 (inactive). Further, the z-score was 0.41 in [17] and -0.961 (inactive) in assay [20].

Regarding `CC1CC/C=C\[C@H]2OC34C=CCN(Cc5ccccc5)C(=O)[C@H]3N(CCCO)C(=O)[C@@H]4C2C(=O)O1` (stereo not given in full), the composite z-score in assay [1] is -0.0908; in assay [3], -0.437; in [4], -0.155; in assay [5], 0.861; in [6], -0.0465; in [7], 1.25. For the same molecule, the composite z-score was -0.649 in assay [8]; -0.933 in [9]; -0.841 in [10]; 0.522 in assay [11]; -0.67 in assay [12]; -0.364 in assay [13]. Moreover, the composite z-score is 0.623 in assay [14]; -0.838 in assay [15]; -0.536 in assay [16]; -0.215 in [18]; -0.176 in assay [19]. Further, in assay [2], the composite Z-score is -0.422 (inactive). Moreover, the z-score in [17] is -0.178; in assay [20], -0.483 (inactive).
